Screening data (PubChem)
Pf growth 48h: P. falciparum growth inhibition at 48 hours (one generation); P. falciparum luciferase growth in erythrocytes, 48 h; Potency, µM (series often up to 28.7 µM), most hits filed as inhibitors; 310,000 compounds, 5.9% hits; AID 504832; active = well fitted inhibition curve with a large enough effect; inconclusive = small, poorly fitted or top-dose-only effect, or another doubt; inactive = no such curve, though single readings can be large or run the other way
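Firefly luciferase activity from engineered P. falciparum reports growth; inhibitors lower the luminescent signal. Cultures contained 2% hematocrit erythrocytes at 0.1% final parasitemia.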
RE007 growth inh: less growth of the S. pombe RE007 Vpr strain | 360,000 compounds, 0.21% hits | Potency, µM (top dose mostly 92.2 µM), actives largely listed as inhibitors | S. pombe RE007 Vpr strain, BacTiter-Glo ATP luminescence, 24 h; active = well fitted falling curve with a large enough effect; inconclusive = small, poorly fitted or top-dose-only effect; inactive = no such curve, though single readings can be large or run the other way; note: nearly all actives have a fitted effect of over 50% in size
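Fission yeast strain RE007, carrying one chromosomally integrated HIV-1 vpr copy, was seeded at OD 0.01 in PMG+AL medium with 23 nL pinned compound. After 24 h at 30 °C and 99% humidity, viability was read by BacTiter-Glo luminescence.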
Pf growth 96h: P. falciparum growth inhibition at 96 hour, primary screen for plastid delayed-death inhibitors. Potency, µM (highest dose often 28.7 µM), most hits filed as inhibitors. P. falciparum luciferase reporter growth, 96 h. 320,000 compounds, 6.9% hits; active = well fitted inhibition curve with a large enough effect; inconclusive = small, poorly fitted or top-dose-only effect, or another doubt; inactive = no such curve, though single readings can be large or run the other way
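Compounds incubated with erythrocytes infected by luciferase-expressing P. falciparum (2% hematocrit, 0.05% parasitemia final) for 96 hours, 37 C in 5% CO2. Growth inhibition scored as decreased luciferase luminescence.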
SARS PLpro yeast: blocks SARS-CoV papain-like protease in a yeast assay | Potency, µM (highest dose often 32.9 µM), usual class: activators | S. cerevisiae expressing SARS-CoV PLpro, growth rescue | 330,000 compounds, 0.19% hits | AID 485353; note: nearly all actives have a fitted effect of over 55% in size
NS1 function inh: blocks influenza NS1 protein function; AID 2326; Potency, µM (doses to about 46.1 µM); 270,000 compounds, 0.4% hits; note: actives are rising curves; nearly all actives have a fitted effect of over 50% in size
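Compounds were scored for reversing the slow growth caused by influenza A NS1 in S. cerevisiae, measured by optical density at 600 nm. Assay medium contained 2% galactose at pH 6.0; NS1-free yeast of the same strain were the positive control.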
Hits are given with their value; [ ] = dose if it differs, or a comment. In the library only some 9.5% were active in any assay of this set; here they are far more common. Unless noted, calls come from the whole dose curve.

Results for O=C(Cc1cccc2ccccc12)Nc1ccc(-c2cc3ccccc3oc2=O)cc1 ?
Pf growth 48h: 12µM; RE007 growth inh: inactive; Pf growth 96h: inconclusive; SARS PLpro yeast: inactive; NS1 function inh: inactive

Results for NNC(=O)c1ccc[n+](CCc2ccccc2)c1 ?
NS1 function inh: inactive

Results for COc1ccc(-c2noc(CCCC(=O)NCC3CCCO3)n2)cc1 (stereo unspecified) ?
Pf growth 48h: inactive; RE007 growth inh: inactive; Pf growth 96h: inconclusive; SARS PLpro yeast: inactive; NS1 function inh: inactive

Results for O=C(C[n+]1ccc(C(=O)c2ccccc2)cc1)Nc1cccc([N+](=O)[O-])c1 ?
RE007 growth inh: inactive

Results for CN1CCN(Cc2nc3ccccc3c(=O)n2Cc2nc(-c3ccc4ccccc4c3)cs2)CC1 ?
Pf growth 48h: 12µM; RE007 growth inh: inactive; Pf growth 96h: inconclusive; SARS PLpro yeast: inactive; NS1 function inh: inactive

Results for CC1=C(C(=O)OC2CCCCC2)C(c2ccc(O)cc2)NC(=O)N1 (stereo unspecified) ?
Pf growth 48h: inactive; RE007 growth inh: inactive; Pf growth 96h: inactive; SARS PLpro yeast: inactive; NS1 function inh: inactive

How did Cc1ccc(S(=O)(=O)NCCCCCC(=O)Nc2nccs2)cc1 do in these assays?
Pf growth 48h: 13.1µM; RE007 growth inh: inactive; Pf growth 96h: inactive; SARS PLpro yeast: inactive; NS1 function inh: inactive

Results for CCN(Cc1ccccc1)S(=O)(=O)c1ccc(C(=O)Nc2nnc(C)o2)cc1 ?
Pf growth 48h: 9.3µM; RE007 growth inh: inactive; Pf growth 96h: inconclusive; SARS PLpro yeast: inactive; NS1 function inh: inactive

How did COc1ccc(OCC(O)CN(C2CCCCC2)C2CCCCC2)cc1 (stereo unspecified) do in these assays?
Pf growth 48h: inconclusive; RE007 growth inh: inactive; Pf growth 96h: 5.9µM; SARS PLpro yeast: inactive; NS1 function inh: inactive

What do the screens show for `Cc1c(OCC(=O)NCCCN2CCCC2=O)ccc2c3c(c(=O)oc12)CCCC3`?
Pf growth 48h: inconclusive; RE007 growth inh: inactive; Pf growth 96h: 18.5µM; SARS PLpro yeast: inactive; NS1 function inh: inactive

Results for Cc1ccc(S(=O)(=O)NCc2ccc(C(=O)NCCc3ccc(S(N)(=O)=O)cc3)cc2)cc1 ?
Pf growth 48h: inactive; RE007 growth inh: inactive; Pf growth 96h: inactive; SARS PLpro yeast: inactive; NS1 function inh: inactive

How did CC(C)C[C@@H]1NC(=O)[C@H](Cc2ccc(O)cc2)NC(=O)[C@H](CCC(N)=O)NC(=O)c2cc([N+](=O)[O-])cc(I)c2NCC[C@@H](C(N)=O)NC1=O do in these assays?
Pf growth 48h: inactive; Pf growth 96h: inactive; SARS PLpro yeast: inactive; NS1 function inh: inactive

Results for CCC(CC)C(=O)c1c[nH]c(C(=O)NCCc2ccccn2)c1 ?
Pf growth 48h: inactive; RE007 growth inh: inactive; Pf growth 96h: inconclusive; SARS PLpro yeast: inactive; NS1 function inh: inactive

How did CCOCCCNC(=O)CCNS(=O)(=O)c1ccc(C)cc1 do in these assays?
Pf growth 48h: inactive; RE007 growth inh: inactive; Pf growth 96h: 9.28µM; SARS PLpro yeast: inactive; NS1 function inh: inactive

Results for Cc1c(Cl)ccc2c(C(=O)NCCN3CCCCC3)cc(-c3ccccn3)nc12 ?
Pf growth 48h: inconclusive; RE007 growth inh: inactive; Pf growth 96h: inconclusive; SARS PLpro yeast: inactive; NS1 function inh: inactive

What do the screens show for `O=c1oc2ccccc2n1CCCOc1ccccc1`?
Pf growth 48h: inactive; RE007 growth inh: inactive; Pf growth 96h: 12µM; SARS PLpro yeast: inactive; NS1 function inh: inactive

What do the screens show for `COc1cc(NC(=O)c2ccco2)c(OC)cc1NC(=O)c1cc(OC)c(OC)c(OC)c1`?
Pf growth 48h: inconclusive; RE007 growth inh: inactive; Pf growth 96h: 2.94µM; SARS PLpro yeast: inactive; NS1 function inh: inactive

What do the screens show for `COc1cccc(/C=C2\CCc3ccccc3C2=O)c1`?
Pf growth 48h: inactive; Pf growth 96h: inactive; SARS PLpro yeast: inactive; NS1 function inh: inactive

Results for CCc1nnc(NC(=O)c2ccc(S(=O)(=O)N(C)Cc3ccccc3)cc2)o1 ?
Pf growth 48h: inactive; RE007 growth inh: inactive; Pf growth 96h: inactive; SARS PLpro yeast: inactive; NS1 function inh: inactive

Results for CN(C)Cc1nc2ccccc2c(=O)n1Cc1nc(C(C)(C)C)cs1 ?
Pf growth 48h: 13µM; RE007 growth inh: inactive; Pf growth 96h: inactive; SARS PLpro yeast: inactive; NS1 function inh: inactive

How did CC(C)(C)NC(=O)C(c1ccc(-c2ccccc2)cc1)N(C[C@H]1CC[C@@H]([C@@H]2CC[C@H](CO)O2)O1)C(=O)c1ccc(C(C)(C)C)cc1 (stereo partly specified) do in these assays?
RE007 growth inh: inactive; SARS PLpro yeast: inactive

How did CN1CCN(CCOC2c3ccccc3CSc3ccc(Cl)cc32)CC1 (stereo unspecified) do in these assays?
Pf growth 48h: inconclusive; RE007 growth inh: inactive; Pf growth 96h: 10.4µM; SARS PLpro yeast: inactive; NS1 function inh: inactive

What do the screens show for `CC[C@@]1(O)C(=O)OCc2c1cc1n(c2=O)Cc2cc3c(CN(C)C)c(O)ccc3nc2-1`?
Pf growth 48h: 8.5µM; RE007 growth inh: inactive[18.4 µM]; Pf growth 96h: 11µM; NS1 function inh: inactive

What do the screens show for `CCOCCCNC(=S)N1C2CCC1CC(NC(=O)NC13CC4CC(CC(C4)C1)C3)C2` (stereo unspecified)?
Pf growth 48h: 4.7µM; RE007 growth inh: inactive; Pf growth 96h: 3.7µM; SARS PLpro yeast: inactive; NS1 function inh: inactive

Results for CC(C)(C)c1ccc(C(=O)N/N=C/c2cccc(Cl)c2)cc1 ?
RE007 growth inh: inactive; Pf growth 96h: 13µM; SARS PLpro yeast: inactive; NS1 function inh: inactive

Results for Oc1ccc(Cl)cc1Sc1cc(Cl)ccc1O ?
Pf growth 48h: inconclusive; RE007 growth inh: inconclusive; Pf growth 96h: 13.5µM; NS1 function inh: inactive

What do the screens show for `Cc1nc(S(=O)(=O)c2ccc(Cl)cc2)c(NCc2ccccc2)o1`?
RE007 growth inh: inactive; SARS PLpro yeast: inactive; NS1 function inh: inactive

Results for O=C(C1CCC(=O)N(C2CC2)C1)N1CCN(c2cccc(Cl)c2)CC1 (stereo unspecified) ?
Pf growth 48h: inactive; RE007 growth inh: inactive; Pf growth 96h: inconclusive; SARS PLpro yeast: inactive; NS1 function inh: inactive

How did CC1CCN(C(=O)c2cc3nc(-c4ccccc4)cc(-c4ccccc4)n3n2)CC1 do in these assays?
RE007 growth inh: inactive; Pf growth 96h: 6.6µM; SARS PLpro yeast: inactive; NS1 function inh: inactive

What do the screens show for `O=C(NC1CCCCC1)NC1CC2CCCC(C1)N2C1CCCC1` (stereo unspecified)?
Pf growth 48h: inactive; RE007 growth inh: inactive; Pf growth 96h: 13µM; SARS PLpro yeast: inactive; NS1 function inh: inactive

How did COc1ccccc1-c1c(C)nn2c(N3CCC(C(N)=O)CC3)cc(C)nc12 do in these assays?
Pf growth 48h: inactive; RE007 growth inh: inactive; Pf growth 96h: inconclusive; SARS PLpro yeast: inactive; NS1 function inh: inactive

What do the screens show for `Cc1cc(OCC(O)CN2CCN(CCO)CC2)ccc1C(C)C` (stereo unspecified)?
Pf growth 48h: inactive; RE007 growth inh: inactive; Pf growth 96h: 9.28µM; SARS PLpro yeast: inactive; NS1 function inh: inactive

Results for O=C1/C(=C\c2cccnc2)N2CCC1CC2 ?
Pf growth 48h: inconclusive; RE007 growth inh: inactive; Pf growth 96h: 9.3µM; SARS PLpro yeast: inactive; NS1 function inh: inactive

How did Cc1cc(OCC(=O)NCC(O)c2ccccc2)c2c3c(c(=O)oc2c1)CCC3 (stereo unspecified) do in these assays?
Pf growth 48h: inconclusive; RE007 growth inh: inactive; Pf growth 96h: inactive; SARS PLpro yeast: inactive; NS1 function inh: inactive

How did COc1ccc(NC(=O)CSc2nn3c(=O)c(C)nnc3s2)cc1 do in these assays?
Pf growth 48h: inconclusive; RE007 growth inh: inactive; Pf growth 96h: 12µM; SARS PLpro yeast: inactive; NS1 function inh: inactive
